Laboratory results as given in PMC5540273 (PLoS ONE, 2017).

Tests used:
Conditions in all cases: concentration: 1 μM,replicates: in singlicate; n = 1
ADCK4 = system: ADCK4
AKT1 = system: AKT1
AKT2 = system: AKT2
AKT3 = system: AKT3
ALK = system: ALK
AMPK-alpha1 = system: T1, AMPK-alpha1
T1 construct: gene PRKAA1

AMPK-alpha2 = system: T2, AMPK-alpha2
T2 construct: gene PRKAA2

ANKK1 = system: ANKK1
ARK5 = system: T3, ARK5
T3 construct: gene NUAK1

ASK1 = system: T4, ASK1
T4 construct: gene MAP3K5
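Also: KINOMEscan kinase panel screen.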

SMILES | %Inh (ADCK4) | %Inh (AKT1) | %Inh (AKT2) | %Inh (AKT3) | %Inh (ALK) | %Inh (AMPK-alpha1) | %Inh (AMPK-alpha2) | %Inh (ANKK1) | %Inh (ARK5) | %Inh (ASK1)
O=C(Nc1cccc(C(F)(F)F)c1)c1cccc(Oc2ccc3nccn3n2)c1 | 0% | 0% | 17% | 1% | 0% | 8% | 84% | 0% | 0% | 5%
Cc1cccc2c(-c3ccncc3)c(-c3ccc(F)cc3)nn12.Cl [GW461487] | 28% | 0% | 2% | 0% | 7% | 17% | 0% | 24% | 11% | 1%
O=C(NOCC1CC1)c1cc(Br)c(F)c(F)c1Nc1ccc(I)cc1Cl | 0% | 0% | 0% | 0% | 0% | 4% | 0% | 0% | 12% | 0%
CN(c1ccc2c(c1)nc(NCc1ccc(F)cc1)n2C)c1ccnc(Nc2ccc(CS(C)(=O)=O)cc2)n1.Cl [GW813244] | 21% | 8% | 0% | 1% | 0% | 11% | 5% | 0% | 4% | 37%
COC(=O)c1cccc(NC(=O)NC2CCN(c3ccnc(NCc4ccc(F)cc4)n3)CC2)c1 [GSK1379860] | 18% | 0% | 0% | 0% | 30% | 0% | 0% | 0% | 10% | 0%
Cc1ccc2c(-c3ccnc(Nc4ccc(C(F)(F)F)cc4)n3)cnn2n1 [GW819776] | 35% | 0% | 0% | 0% | 0% | 11% | 8% | 0% | 0% | 0%
CC(=O)Nc1nc2cnc(Nc3cc(NC(=O)c4cccc(CC(C)(C)C#N)c4)ccc3C)nc2s1 | 0% | 12% | 5% | 0% | 42% | 3% | 7% | 0% | 7% | 7%
CCN1CCN(CCCC(=O)Nc2n[nH]c3nc(-c4ccc(O)cc4)c(Br)cc23)CC1 [SB-731579] | 16% | 0% | 0% | 0% | 0% | 0% | 0% | 0% | 5% | 0%
Cc1nnc(-c2ccc3occ(-c4ccc(S(C)=O)cc4)c3n2)o1 (stereo not drawn) | 0% | 0% | 17% | 0% | 0% | 0% | 0% | 0% | 10% | 0%
Nc1nccc(-c2ccc3c(N)n[nH]c3c2)n1 [GSK1034945] | 33% | 0% | 10% | 0% | 20% | 0% | 0% | 31% | 0% | 0%
CS(=O)(=O)c1cccc(CNc2nc(Nc3ccc4c(c3)[C@@H]3C[C@@H]4CNC3=O)ncc2C(F)(F)F)c1 | 0% | 0% | 0% | 0% | 0% | 37% | 28% | 22% | 94.6% | 0%
C[C@@H]1CNc2c(sc3ccc4nc(-c5ccc(O)cc5)ccc4c23)C(=O)N1 | 10% | 0% | 0% | 0% | 16% | 30% | 0% | 0% | 0% | 91%
CC(C)c1nc(-c2cccc(NS(=O)(=O)c3ccccc3)c2)c(-c2ccnc(Nc3ccc4c(c3)CN(C)CC4)n2)s1 [GSK1649598] | 97.4% | 0% | 4% | 0% | 0% | 82% | 94.5% | 42% | 6% | 0%
O=C(Nc1n[nH]c2cc(-c3ccco3)ccc12)C1CC1 [SB-737447] | 7% | 0% | 0% | 0% | 7% | 3% | 0% | 27% | 0% | 0%
CSc1nccc(-c2c(-c3ccc(F)cc3)ncn2CCCN2CCOCC2)n1.Cl [SB-217146] | 25% | 14% | 0% | 0% | 0% | 0% | 0% | 1% | 0% | 0%
O=C(Nc1ccc(Oc2ccc3nc(NC(=O)C4CC4)cn3n2)c(F)c1)c1cccn(-c2ccccc2)c1=O | 0% | 18% | 13% | 30% | 0% | 0% | 3% | 0% | 0% | 3%
C[C@@H]1CCN(C(=O)N2CCCC2)C[C@@H]1N(C)c1ncnc2[nH]ccc12 | 0% | 0% | 3% | 0% | 0% | 66% | 77% | 0% | 16% | 0%

SMILES | %Inh (ADCK4) | %Inh (AKT1) | %Inh (AKT2) | %Inh (AKT3) | %Inh (ALK) | %Inh (AMPK-alpha1) | %Inh (AMPK-alpha2) | %Inh (ANKK1) | %Inh (ARK5) | %Inh (ASK1)
C[C@@H](Oc1cc(-n2cnc3cc(-c4ccncc4)ccc32)sc1C(N)=O)c1ccccc1Cl [GSK479719] | 9% | 0% | 6% | 0% | 31% | 5% | 17% | 0% | 75% | 4%
CN1CCN(CCNc2nc3cc(Oc4ccc(NC(=O)Nc5cc(C(F)(F)F)ccc5F)cc4)ccc3[nH]2)CC1.Cl.Cl [GW768504] | 22% | 4% | 0% | 0% | 0% | 9% | 11% | 0% | 29% | 0%
Cn1ccc2ncnc(Oc3ccc(NC(=O)Nc4cnn(C(C)(C)C)c4)c(Cl)c3)c21 | 0% | 0% | 8% | 13% | 0% | 19% | 20% | 0% | 19% | 2%
O=C(Nc1ccccc1)c1cccc(Oc2ccc3nccn3n2)c1 | 0% | 11% | 0% | 0% | 0% | 5% | 7% | 2% | 0% | 0%
Cn1cc(-c2cccc3c(N)c(C(N)=O)nnc23)cn1 | 11% | 0% | 0% | 15% | 10% | 47% | 49% | 19% | 0% | 1%
C[C@@H](Oc1cc(-n2cnc3cc(-c4cnn(C)c4)ccc32)sc1C(N)=O)c1ccccc1Cl [GSK580432] | 29% | 0% | 0% | 0% | 31% | 39% | 27% | 0% | 98.7% | 0%
CN(c1ccccc1CNc1nc(Nc2ccc3c(c2)CC(=O)N3)ncc1C(F)(F)F)S(C)(=O)=O | 0% | 0% | 0% | 0% | 92.4% | 74% | 70% | 0% | 92.1% | 0%
Cc1ccc(C(=O)Nc2ccc(Oc3ccc4nc(NC(=O)C5CC5)cn4c3)c(F)c2)c(=O)n1-c1ccccc1 | 27% | 0% | 0% | 7% | 8% | 5% | 0% | 0% | 0% | 0%
O=C(Nc1cccc(Oc2ccc3nccn3n2)c1)Nc1cccc(C(F)(F)F)c1 | 0% | 0% | 0% | 7% | 14% | 0% | 0% | 0% | 8% | 0%
Cn1ccc2ncnc(Oc3ccc(NC(=O)Nc4ccnc(C(F)(F)F)c4)c(Cl)c3)c21 | 4% | 7% | 0% | 0% | 0% | 0% | 0% | 0% | 2% | 0%
O=C1NCCc2[nH]c(-c3ccncc3)cc21 | 0% | 0% | 0% | 0% | 0% | 6% | 0% | 10% | 0% | 40%
CC(C(=O)NC1CCN(c2ccnc(Nc3ccc(F)cc3)n2)C1)c1ccc(Cl)cc1 (stereo not drawn) [GSK1379713] | 13% | 0% | 0% | 0% | 5% | 10% | 0% | 4% | 0% | 0%
COC(=O)Nc1nc2cc(Oc3ccc(NC(=O)Nc4cc(C(F)(F)F)ccc4Cl)cc3)ccc2[nH]1.Cl [GW697465] | 48% | 0% | 0% | 0% | 30% | 0% | 0% | 0% | 0% | 11%
Cl.c1ccc(Oc2ccc(Nc3ccnc4cc(-c5ccc(CN6CCNCC6)o5)ccc34)cc2)nc1 [GW567142] | 18% | 0% | 0% | 0% | 15% | 0% | 0% | 0% | 12% | 0%
O=C(NCC1CC1)c1ccc(-c2cc(C(=O)NC3CC3)ccc2F)cc1 [GW810445] | 23% | 24% | 0% | 0% | 10% | 0% | 0% | 0% | 0% | 19%
CCn1c(-c2nonc2N)nc2cncc(Br)c21 [SB-738004] | 23% | 0% | 13% | 0% | 31% | 18% | 0% | 1% | 0% | 13%
